Test results: PubChem BioAssay
Unmarked numbers belong to inactive results. The rule behind the calls is not given here.

Target: Pantothenate synthetase (Mycobacterium tuberculosis (strain ATCC 25618 / H37Rv)) (UniProt P9WIL5)
Assay: Recombinant Mtb pantothenate synthetase (PanC) inhibitors, coupled enzyme, confirmatory (AID 375);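 note: 0% = full reaction with vehicle and 100% = no enzyme background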
Conditions: coupled enzyme assay; at 10 µM, active compounds read high

Chain of Pantothenate synthetase (Mycobacterium tuberculosis (strain ATCC 25618 / H37Rv)) (P9WIL5 whole entry, looked up): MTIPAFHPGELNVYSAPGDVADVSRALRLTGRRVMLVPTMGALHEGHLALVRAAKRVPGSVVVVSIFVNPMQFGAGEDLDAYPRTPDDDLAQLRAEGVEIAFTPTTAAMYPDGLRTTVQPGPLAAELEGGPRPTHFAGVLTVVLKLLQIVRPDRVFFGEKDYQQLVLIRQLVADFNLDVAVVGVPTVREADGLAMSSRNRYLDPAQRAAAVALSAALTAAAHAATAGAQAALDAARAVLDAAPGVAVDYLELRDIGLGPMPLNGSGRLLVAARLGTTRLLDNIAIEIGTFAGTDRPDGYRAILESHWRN

SMILES | inhibition
CCn1cc(C(=O)N2CCN(C(=O)c3ccco3)CC2)c2cc(OC)c(OC)cc2c1=O | 0%
CCOC(=O)N1CCC(NC(=O)c2ccc3nc(N4CCOCC4)sc3c2)CC1 | 5%
O=C(CSc1ccccc1C(=O)NCCCN1CCCC1=O)NCc1ccco1 | 5%
Cc1cc(C(F)(F)F)nc(SCC(=O)NC2=NC(=O)C(C)S2)n1 (stereo not given) | 2%
CCC(=O)c1cc(F)c(N2CCN(C(=O)c3ccco3)CC2)cc1C | 7%
CSc1ccccc1NC(=O)c1noc2c1CCC2 | 0%
COc1ccccc1CN1CCCC(C(=O)N(C)Cc2ccccc2)C1 (stereo not given) | 0%
Cc1cc(C(=O)CSc2nnc(-c3ccco3)o2)c(C)n1CC1COc2ccccc2O1 (stereo not given) | 0%
O=C(NCc1ccccn1)c1cccs1 | 0%
Cc1cc(O)c(-c2cc(C(=O)Nc3ccc(S(=O)(=O)N4CCOCC4)cc3)[nH]n2)cc1C | 0%
COC(=O)C1C(=O)c2c([nH]c(C(=O)OCCOC(C)C)c2C)CC1C (stereo not given) | 0%
CC(=O)Nc1ccc(OC(=O)c2cccnc2)cc1 | 0%
Cc1cc(=O)n(CC(C)C)c(O)c1C#N | 0%
COc1ccccc1NC1=C(C)C(=O)CC1 | 0%
CC1=C(C(=O)Nc2ccccc2)C(c2ccccn2)n2nc(CCCO)nc2N1 (stereo not given) | 7%
O=C(Nc1ccc(Cl)cc1)N1CCSCC1 | 1%
Cc1cc(O)c(NC(=O)c2ccc(Br)o2)cc1C | 11%
O=C1CN(C(=O)CN2CCCC2)C(c2ccccc2)c2cc(Br)ccc2N1 (stereo not given) | 0%
CN=c1sc2ccccc2n1CC(O)COCc1ccco1 (stereo not given) | 0%
CCOC(=O)c1ccc2nc(C)c3c(c2c1)OC(C)C3 (stereo not given) | 0%

SMILES | inhibition
CSc1ccccc1NS(=O)(=O)c1ccccc1 | 3%
COC(=O)c1[nH]c2ccc(C)cc2c1NC(=O)CN1CCC(C)CC1 | 0%
Cc1nn(Cc2ccccc2)c(C)c1NC(=O)c1cc(-c2ccco2)on1 | 3%
Cc1cc(NC(=O)Cc2c(F)cccc2Cl)no1 | 10%
Oc1ccc(Nc2nc(-c3ccc(O)cc3)cs2)cc1 | 2%
Cn1cnnc1Sc1nc2c(c(=O)n(C)c(=O)n2C)n1C | 0%
CN(c1cccc(NC(=O)COc2ccccc2)c1)S(C)(=O)=O | 6%
COc1ccccc1C1C(C#N)=C(N)Oc2cc(C)n(Cc3ccccn3)c(=O)c21 (stereo not given) | 1%
COc1c2occc2c(OC)c2c(=O)cc(C)oc12 | 8%
CCOC(=O)c1cnc(-n2nc(C)cc2C)nc1N1CC(C)OC(C)C1 (stereo not given) | 0%
COc1ccc(Cl)c(NC(=O)NCCN2CCN(c3ccccc3)CC2)c1 | 0%
Cc1cc(C)n(-c2ccc(N3CCOCC3)nn2)n1 | 0%
COc1cc(-c2nn3c(-c4cccnc4)nnc3s2)cc(OC)c1OC | 6%
CC(c1ccco1)N(C(=O)COc1ccc(Cl)cc1Cl)c1ccccn1 (stereo not given) | 4%
c1ccc(CN2CCN(CCCNc3ccc4nnc(-c5ccccc5)n4n3)CC2)cc1 | 10%
CCCN1CCN(CCCNC(=O)Cn2ncc3c4ccccc4n(C)c3c2=O)CC1 | 3%
COc1ccccc1C(=O)OCn1nnc2ccccc2c1=O | 0%
Cc1nc2ccccc2c(=O)n1NC(=O)Nc1ccccc1 | 0%
CC(=O)Oc1ccc(CCC(C)OC(C)=O)cc1 (stereo not given) | 8%
CC1(C)S[C@@H]2[C@H](NC(=O)[C@H](N)c3ccccc3)C(=O)N2[C@H]1C(=O)O | 2%
